Assay results published in PubChem BioAssay.
Activity calls are given as the source filed them. Unless noted, no rule for the calls is given here.

What was measured:
[1] = compounds binding Alexa647 anti-His antibody – biochemical, small-molecule microarray, 635 nm fluorescence, artefact control for SMM control protein annotation, primary screen (AID 1128); conditions: higher = more signal;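 also: score merges feature fluorescence with signal-to-noise for each printed compound spot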
[2] = system: Human papillomavirus type 1a E7 protein (residues 1-88); test: HPV1a E7 small-molecule binders, primary screen, biochemical, small-molecule microarray, residues 1-88, 635 nm (AID 1129); conditions: small-molecule microarray binding, fluorescence 635 nm; higher = more signal
[3] = molecular target: Focal adhesion kinase 1 (Homo sapiens) (UniProt Q05397); test: PTK2 protein binding on printed compound slides – biochemical, small-molecule microarray, 635/667 nm fluorescence, BSA, DTT, primary screen (AID 1130); conditions: 635 nm fluorescence, higher = more signal;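 also: composite of spot emission at 667 nm and signal to noise over triplicate slides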
[4] = system: Fibrinogen (Alexa647-labelled); test: Alexa647-fibrinogen binding to printed small molecules – biochemical, small-molecule microarray, 635/667 nm fluorescence, artefact control for SMM control-protein annotation, profiling panel (AID 1131); conditions: fibrinogen-A647 binding fluorescence, higher = more signal;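 also: z-score merges 667 nm fluorescence with per-spot signal-to-noise over triplicate slides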
[5] = molecular target: Follistatin (Homo sapiens) (UniProt P19883); test: FST protein binding to printed compounds – biochemical, small-molecule microarray, 635/667 nm fluorescence, primary screen (AID 1132); conditions: 635 nm fluorescence, higher = more signal
[6] = molecular target: Fibroblast growth factor 2 (Homo sapiens) (UniProt P09038); test: basic fibroblast growth factor binding to printed compounds – biochemical, small-molecule microarray, 635/667 nm fluorescence, primary screen (AID 1133); conditions: FGF2, fluorescence 635/667, higher = more signal
[7] = JC-1 mitochondrial potential readout, lung cancer cells – cell-based, A549, JC-1 fluorescence, basal, 24 h, 100 nL, profiling panel (AID 1138); conditions: higher = more signal;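 also: A549 lung adenocarcinoma cells under basal conditions with no added stimulus; test concentration not given here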
Lefty1 = Lefty1 protein binding to printed compounds – biochemical, small-molecule microarray, 635/667 nm fluorescence, primary screen (AID 1139); conditions: fluorescence 635/667, higher = more signal
[8] = system: wheat germ agglutinin (Triticum aestivum), Alexa647-labelled; test: Alexa647-WGA lectin binding to printed small molecules – biochemical, small-molecule microarray, 635/667 nm fluorescence, artefact control for SMM control-protein annotation, profiling panel (AID 1140); conditions: WGA-A647 binding, 635 nm fluorescence, higher = more signal;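 also: score merges 667 nm feature emission with signal to noise over triplicate slides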
[9] = molecular target: Luciferin 4-monooxygenase (Photinus pyralis) (UniProt P08659); test: inhibition of purified Photinus pyralis luciferase – biochemical, luminescence, purified enzyme, 2006 set, primary screen (AID 1141); conditions: purified firefly luciferase, SteadyGlo luminescence, 30 min; higher = more signal, called active from +8 up or from −8 down;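 also: cell-free assay with purified firefly luciferase at 100 ng per well in PBS; test concentration not given here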
[10] = system: Wnt5a (protein binding on small-molecule microarray); test: small molecules binding Wnt5a protein – biophysical, small-molecule microarray, 635/667 nm fluorescence, primary screen (AID 1142); conditions: 635 nm fluorescence, higher = more signal;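 also: fluorescence read at 667 nm with signal to noise per printed feature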
[11] = ATP-based viability of Huh7 replicon cells – cell-based, CellTiter-Glo luminescence, basal, 48 h, cytotoxicity control for HCV replication inhibitor project, primary screen (AID 1143); conditions: higher = more signal, called active from +8 up or from −8 down;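 also: Huh7 hepatoma cells carrying a hepatitis C replication reporter with no stimulus; test concentration not given here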
[12] = Pseudomonas biofilm growth suppression – PAO1 strain, BacTiter-Glo luminescence, LB-PBS, primary screen (AID 1144); conditions: P. aeruginosa PAO1 biofilm, 12 h, higher = more signal
[13] = basal CRE-LacZ reporter activity in PC12 – cell-based, unstimulated, primary screen (AID 1145); conditions: no forskolin, luminescence, 4.5 h, higher = more signal, called active from +8 up or from −8 down
[14] = forskolin-driven CRE-LacZ activity in PC12 – cell-based, CRE-LacZ reporter, forskolin-stimulated, primary screen (AID 1146); conditions: luminescence, 4.5 h, higher = more signal, called active from +8 up or from −8 down;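 also: PC12 cells with 6xCRE LacZ reporter stimulated by forskolin 10 µM; beta-galactosidase reporter signal reflecting CREB driven transcription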
[15] = molecular target: Streptavidin (Streptomyces avidinii) (UniProt P22629); test: compounds binding control protein streptavidin – biophysical, small-molecule microarray, 635/667 nm fluorescence, artefact control for SMM compound annotation, primary screen (AID 1147); conditions: higher = more signal;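 also: signal reflects streptavidin binding to arrayed compounds as a control protein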
[16] = probe aInhba binding on compound microarray – biochemical, small-molecule microarray, 635/667 nm fluorescence, primary screen (AID 1148); conditions: higher = more signal;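 also: score merges 667nm spot fluorescence with signal-to-noise for antibody binding to printed compounds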
Torsin-1A (Homo sapiens) [17] = molecular target: Torsin-1A (Homo sapiens) (UniProt O14656); test: TOR1A wild-type binding on microarray – cell lysate, small-molecule microarray, lysate, 635/667 nm, primary screen (AID 1149); conditions: COS7 hTOR1A-WT lysate, 635 nm fluorescence, higher = more signal
Torsin-1A (Homo sapiens) [18] = molecular target: Torsin-1A (Homo sapiens) (UniProt O14656); test: torsin A mutant lysate binding on microarrays – cell lysate, small-molecule microarray, COS7 lysate, 635/667 nm fluorescence, primary screen (AID 1150); conditions: COS7 hTOR1A mutant lysate, 635 nm fluorescence, higher = more signal;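 also: score pools 667 nm emission and signal to noise measuring lysate protein binding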
[19] = system: Sonic hedgehog protein (Shh); test: Sonic hedgehog microarray binding compounds – biochemical, small-molecule microarray, 635/667 nm fluorescence, primary screen (AID 1151); conditions: 635 nm fluorescence, higher = more signal;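 also: Shh protein binding to compounds spotted on small-molecule microarray slides; score combines spot fluorescence intensity with signal-to-noise across triplicate slides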

Chain of Luciferin 4-monooxygenase (Photinus pyralis) (P08659 whole entry, looked up): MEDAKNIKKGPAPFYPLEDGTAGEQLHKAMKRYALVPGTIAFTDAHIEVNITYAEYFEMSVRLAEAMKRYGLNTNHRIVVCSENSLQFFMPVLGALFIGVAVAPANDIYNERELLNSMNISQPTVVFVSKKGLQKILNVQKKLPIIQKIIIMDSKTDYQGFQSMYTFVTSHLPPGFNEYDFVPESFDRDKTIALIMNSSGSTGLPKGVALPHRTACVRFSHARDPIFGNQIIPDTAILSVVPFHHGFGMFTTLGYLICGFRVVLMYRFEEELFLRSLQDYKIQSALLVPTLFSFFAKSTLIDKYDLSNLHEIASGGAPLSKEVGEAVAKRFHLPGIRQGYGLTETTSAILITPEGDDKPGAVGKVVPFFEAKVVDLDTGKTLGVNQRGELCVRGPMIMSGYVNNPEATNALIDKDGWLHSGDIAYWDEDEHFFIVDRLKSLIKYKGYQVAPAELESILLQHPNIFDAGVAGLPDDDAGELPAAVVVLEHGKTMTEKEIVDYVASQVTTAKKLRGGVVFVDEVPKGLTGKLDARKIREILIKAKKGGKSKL
Chain of Follistatin (Homo sapiens) (P19883 whole entry, looked up): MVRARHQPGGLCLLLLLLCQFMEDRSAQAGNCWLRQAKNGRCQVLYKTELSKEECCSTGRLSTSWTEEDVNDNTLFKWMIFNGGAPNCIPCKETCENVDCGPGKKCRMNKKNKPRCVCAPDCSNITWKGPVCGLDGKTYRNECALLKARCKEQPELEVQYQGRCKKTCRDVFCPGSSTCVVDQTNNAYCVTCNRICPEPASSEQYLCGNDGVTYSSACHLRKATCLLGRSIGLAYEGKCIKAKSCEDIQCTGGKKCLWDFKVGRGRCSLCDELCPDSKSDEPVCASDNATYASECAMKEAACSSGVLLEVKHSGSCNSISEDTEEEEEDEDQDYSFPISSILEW
Chain of Focal adhesion kinase 1 (Homo sapiens) (Q05397 whole entry, looked up): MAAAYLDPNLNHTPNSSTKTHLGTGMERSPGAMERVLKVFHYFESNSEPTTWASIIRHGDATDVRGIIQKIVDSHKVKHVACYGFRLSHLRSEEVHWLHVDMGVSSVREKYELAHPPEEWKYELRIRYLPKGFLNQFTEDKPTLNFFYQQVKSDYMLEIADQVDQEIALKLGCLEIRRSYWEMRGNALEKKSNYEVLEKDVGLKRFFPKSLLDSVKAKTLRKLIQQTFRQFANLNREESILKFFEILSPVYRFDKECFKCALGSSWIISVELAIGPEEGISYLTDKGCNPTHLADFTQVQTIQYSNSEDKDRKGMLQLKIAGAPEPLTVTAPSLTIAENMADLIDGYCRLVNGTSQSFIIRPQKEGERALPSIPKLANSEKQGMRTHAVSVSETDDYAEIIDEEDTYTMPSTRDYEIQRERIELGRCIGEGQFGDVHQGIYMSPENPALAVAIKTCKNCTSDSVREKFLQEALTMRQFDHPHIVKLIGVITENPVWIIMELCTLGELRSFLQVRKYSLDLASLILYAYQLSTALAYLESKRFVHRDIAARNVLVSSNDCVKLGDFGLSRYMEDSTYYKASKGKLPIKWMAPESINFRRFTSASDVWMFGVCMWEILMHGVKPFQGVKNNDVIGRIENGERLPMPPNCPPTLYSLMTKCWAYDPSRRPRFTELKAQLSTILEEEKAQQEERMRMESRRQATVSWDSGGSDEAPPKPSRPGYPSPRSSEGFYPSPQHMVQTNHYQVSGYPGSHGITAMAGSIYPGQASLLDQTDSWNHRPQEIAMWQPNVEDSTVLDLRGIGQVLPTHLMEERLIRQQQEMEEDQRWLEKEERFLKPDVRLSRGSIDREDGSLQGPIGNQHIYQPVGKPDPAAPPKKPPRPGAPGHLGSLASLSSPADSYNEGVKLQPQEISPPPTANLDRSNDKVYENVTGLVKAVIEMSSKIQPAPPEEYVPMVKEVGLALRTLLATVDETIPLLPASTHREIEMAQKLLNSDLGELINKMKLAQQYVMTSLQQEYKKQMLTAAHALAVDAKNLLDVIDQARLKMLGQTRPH
Chain of Torsin-1A (Homo sapiens) (O14656 whole entry, looked up): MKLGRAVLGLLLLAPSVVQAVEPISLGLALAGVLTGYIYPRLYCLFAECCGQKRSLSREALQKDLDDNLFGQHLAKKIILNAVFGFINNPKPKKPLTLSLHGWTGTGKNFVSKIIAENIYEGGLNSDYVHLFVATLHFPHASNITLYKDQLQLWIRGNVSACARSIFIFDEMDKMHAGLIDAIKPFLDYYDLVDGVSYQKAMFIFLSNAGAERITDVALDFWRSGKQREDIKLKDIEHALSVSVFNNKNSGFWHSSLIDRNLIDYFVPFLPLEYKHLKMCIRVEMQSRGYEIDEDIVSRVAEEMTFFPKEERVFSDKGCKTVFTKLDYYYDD
Chain of Streptavidin (Streptomyces avidinii) (P22629 whole entry, looked up): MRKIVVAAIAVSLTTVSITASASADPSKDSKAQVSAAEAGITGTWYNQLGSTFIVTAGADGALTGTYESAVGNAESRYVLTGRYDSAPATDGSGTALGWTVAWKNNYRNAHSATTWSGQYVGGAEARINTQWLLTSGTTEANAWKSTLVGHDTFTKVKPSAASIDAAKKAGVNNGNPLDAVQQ
Chain of Fibroblast growth factor 2 (Homo sapiens) (P09038 whole entry, looked up): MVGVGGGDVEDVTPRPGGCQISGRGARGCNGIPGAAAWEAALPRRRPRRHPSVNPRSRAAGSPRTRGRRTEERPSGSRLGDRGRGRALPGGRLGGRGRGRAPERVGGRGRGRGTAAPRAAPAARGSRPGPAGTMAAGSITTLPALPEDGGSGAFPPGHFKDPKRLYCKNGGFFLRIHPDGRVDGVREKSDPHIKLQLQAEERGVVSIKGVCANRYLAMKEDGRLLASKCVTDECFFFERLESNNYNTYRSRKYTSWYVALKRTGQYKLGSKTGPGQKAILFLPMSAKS

SMILES | composite z-score [1] | composite z-score [2] | composite z-score [3] | composite z-score [4] | composite z-score [5] | composite z-score [6] | z-score [7] | composite z-score (Lefty1) | composite z-score [8] | z-score [9] | composite z-score [10] | z-score [11] | z-score [12] | z-score [13] | z-score [14] | composite z-score [15] | composite z-score [16] | composite z-score (Torsin-1A (Homo sapiens) [17]) | composite z-score (Torsin-1A (Homo sapiens) [18]) | composite z-score [19]
C=CC[C@]1(C(=O)NCC(O)CO)N=C(c2ccc(OCCCO)cc2)O[C@H]1c1ccccc1N=[N+]=[N-] (stereo not given in full) | 2.28 | 0.653 | 0.302 | 0.66 | 1.1 | 0.264 | -0.152 | -0.661 | 0.986 | -6.91 (inactive) | 0.257 | -1.4 (inactive) | -0.323 (inactive) | 1.24 (inactive) | -0.652 (inactive) | 1.4 | 0.215 | 0.16 | 1.46 | -0.723
COc1ccc(C(=O)Nc2ccc(CN3C(=O)[C@]4(O[C@H](CCn5cc([C@H](O)c6ccccc6)nn5)[C@@H]([Si](C)(C)c5ccc(OC)cc5)[C@@H]4C)c4ccccc43)cc2)cc1 | -0.271 | -0.303 | -0.288 | 0.107 | 0.971 | -0.224 | 0.496 | 0.444 | 0.849 | -0.363 (inactive) | -0.0249 | -6.51 (inactive) | -0.675 (inactive) | -0.375 (inactive) | -1.22 (inactive) | -0.19 | -0.0044 | 0.33 | 0.223 | 0.666
O=C1c2ccccc2[C@](Cc2ccccc2I)(C(=O)NC2CC2)[C@H](c2ccc(CO)cc2)N1Cc1ccccc1Cl | 1.07 | 1.17 | 0.344 | 0.0468 | 1.23 | 1.6 | 0.756 | 0.0036 | 0.86 | -0.0487 (inactive) | 0.805 | -0.77 (inactive) | 0.167 (inactive) | 0.468 (inactive) | -0.159 (inactive) | 0.191 | 0.168 | 0.501 | 1.04 | 1
CN(C)C(=O)[C@@]1(CCC(=O)OC(C)(C)C)COC(c2ccc(OCCCO)cc2)=N1 | 0.282 | 1.11 | 1.63 | -0.254 | 0.625 | -0.357 | -0.191 | -0.235 | 0.334 | 0.995 (inactive) | 0.0507 | -0.196 (inactive) | -0.478 (inactive) | -0.277 (inactive) | 0.855 (inactive) | -0.354 | 0.174 | 0.445 | 1.45 | -0.942
C=CC[C@@]1(C(=O)NCC(O)CO)N=C(c2ccc(OCCCO)cc2)O[C@@H]1c1ccccc1 (stereo not given in full) | 1.98 | 0.932 | 0.307 | 0.543 | 1.44 | 1.02 | 1.01 | 0.0457 | 1.27 | -1.31 (inactive) | 1.19 | -0.834 (inactive) | 0.627 (inactive) | 0.685 (inactive) | -0.458 (inactive) | 0.145 | 0.524 | 0.373 | 2.47 | -0.702
